This is a sample that favours compounds with a hit; in the whole collection about 2.4% have one here.
Nrf2 inh: Nrf2 pathway inhibition | A549 ARE-Fluc reporter, luciferase luminescence, 18-24 h | Potency, µM (series often up to 46 µM), without a hit: at the highest dose activity change, negative = inhibition, most hits filed as inhibitors | 360,000 compounds, 2.1% hits; note: % is set by controls: 0 for no effect and ±100 for the full control effect; nearly all actives have a fitted effect of over 60% in size
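Two sequential reads on A549 ARE_Fluc cells exposed to compound for 18-24 h: a CellTiter-Fluor fluorescence read for viability, then a luciferase luminescence read for Nrf2/ARE activity.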
PINK1 modulator: PINK1 expression modulation; PINK1 immunofluorescence, high-content cytometry, 24 h; Potency, µM (doses to about 76.6 µM), inactives show top-dose activation (PINK1 increase), most hits filed as activators; AID 624263; 410,000 compounds, 0.2% hits; active = well fitted activation curve with a large enough effect; inconclusive = small, poorly fitted or top-dose-only effect; cell line not stated here; note: % of control where 0% means no effect; nearly all actives have a fitted effect of over 65% in size
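Measures PINK1 amount and localization on or inside mitochondria by immunofluorescence. Stable cells get compounds at 5 concentrations for 24 hours before fixation and staining; CCCP controls included.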
A549 viability: counter-screen for Nrf2 inhibitors: cytotoxicity in A549 cells. A549 ARE-Fluc cells, CellTiter-Fluor viability, 18-24 h. Potency, µM (top dose mostly 46 µM), for the others: at the top dose activity change, negative = cytotoxicity, usual class: inhibitors. 390,000 compounds, 0.16% hits. AID 504648; note: % is set by controls: 0 for no effect and ±100 for the full control effect
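A549 ARE_Fluc cells in 5% FBS OPTI-MEM were exposed to compounds in concentration-response for 18-24 h at 37 deg C. Viability was read by CellTiter-Fluor fluorescence (Ex 405/Em 525) after 30 min, before the luciferase read.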
Nrf2 activator: Nrf2 pathway activation | AREc32 ARE-luciferase reporter (MCF7-derived line), luminescence, 24 h | Potency, µM (doses to about 46.1 µM), for inactives: top-dose activation, hits mostly activators | 410,000 compounds, 0.31% hits; note: % of control where 0% means no effect; nearly all actives have a fitted effect of over 65% in size
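Quantitative high-throughput format: AREc32 reporter cells, 1000 per well, received compound by pin transfer and were incubated 24 hr at 37 deg C, 5% CO2, before Steady-Glo luminescence detection.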
Epigenetic derep: derepresses silenced GFP reporter in murine cells | murine LDR cells, GFP reporter derepression, 30 h | Potency, µM (titrated, usually from 53.9 µM), for the others: at the highest dose GFP activation, actives largely listed as activators | 280,000 compounds, 0.2% hits; note: % of control where 0% means no effect; nearly all actives have a fitted effect of over 60% in size
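Derepression of a silenced CMV-GFP reporter in murine LDR cells is scored by enumerating GFP-positive cells with a laser-scanning microplate cytometer after 30 hours of treatment at 37 C.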
Starred values were filed as active, the others as inactive; ? = inconclusive; / = not tested or not shown; [ ] = remark or other dose. Unless noted, calls come from the whole dose curve; as a rule, active = well fitted curve in the direction sought with a large enough effect; inconclusive = small, poorly fitted or top-dose-only effect, or another doubt; inactive = no such curve, though single readings can be large; an effect the other way counts as inactive or inconclusive. Potency is the fitted concentration of half-maximal effect.

SMILES	Nrf2 inh	PINK1 modulator	A549 viability	Nrf2 activator	Epigenetic derep
CCC(C)c1ccc(C(C)NC(=S)NCc2ccc(F)cc2)cc1 (configuration not stated)	15µM*	?	-21%	1%	/
COc1ccc(-c2nc(NC(=O)c3cc(C(C)(C)C)nn3C)sc2C)cc1	18µM*	15%[38.3 µM]	?	0%	-4%
O=C(Nc1ccc2oc(=O)ccc2c1)c1ccc(-c2cccc(Cl)c2)o1	18µM*	0%	-9%	0%	16%
Cc1cc(C)n(-c2cccc(C(=O)NCC3Cc4cccc(-c5cccnc5)c4O3)c2)n1 (configuration not stated)	/	1%	/	/	/
Cn1c(=O)n(C)c2cc([N+](=O)[O-])c(N3CCN(C(=O)c4ccc(F)cc4)CC3)cc21	18µM*	-1%	-22%	4%	0%
CN(C)c1ccc(C=Nc2ccc(/C=C3\C=Cc4ccccc43)cc2)cc1	/	5%	/	/	/
Cc1cc(C)c2oc(-c3ccc(C)c(NC(=O)/C=C/c4ccco4)c3)nc2c1	23%	11%	-4%	5.6µM*	4%
CC(=O)Nc1ccc2c(c1)C(=Nc1ccccc1)c1ccccc1-2	27%	3%	4%	11µM*	/
Cc1ncc2c(c1CNC(=O)c1ccc3c(c1)OCO3)CCN(C(=O)/C=C/c1ccccc1Cl)C2	/	-1%	/	/	/
CCN1C(C(=O)c2ccccc2)=C(OC(=O)C(C)C)c2ccccc2S1(=O)=O	?	8%	?	0%	14%
Cc1cc(NC(=O)CS(=O)(=O)c2cn(Cc3ccc(F)cc3)c3ccccc23)no1	21µM*	6%	-9%	5%	1%
c1cncc(OC2CCN(Cc3ccc4c(c3)CN(Cc3nc5ccccc5s3)CCO4)CC2)c1	/	0%	/	/	/
CC1CC1c1ccc(/C=C(\C#N)C(=O)Nc2ccccc2Cl)o1 (configuration not stated)	28%	1%	-4%	13µM*	1%
C/C(=N\NC(=O)COc1ccccc1[N+](=O)[O-])c1cccs1	?	2%	1%	8.9µM*	1%
Cc1ccccc1NC(=O)c1ccccc1NC(=O)Cc1cccc2ccccc12	0%	15%	11%	0%	5%
Cc1cccc(OCc2nnc(SCC(=O)N(c3ccccc3)C3CCS(=O)(=O)C3)o2)c1 (configuration not stated)	21µM*	-1%	-13%	2%	/
O=C(NC(Nc1ncc(S(=O)(=O)c2ccc([N+](=O)[O-])cc2)s1)(C(F)(F)F)C(F)(F)F)c1ccc(Cl)cc1	5.8µM*	?	?	?	2%
COc1cc(CNC(=O)c2cnc3c(-c4cccc(C)c4)c(C)nn3c2C)cc(OC)c1OC	21µM*	2%	0%	-1%	1%
Cc1c(CCOC(=O)c2ccc(N3CCOCC3)c([N+](=O)[O-])c2)sc[n+]1CC#N	16µM*	-4%	?	10%	-1%
O=C(Nc1ccccc1)c1sc(N2CCOCC2)nc1-c1ccccc1	?	-2%	3%	0%	2%
COc1cc(/C=C/c2cc(OC(C)=O)c3ccccc3n2)c(OC(C)=O)c([N+](=O)[O-])c1	?	/	15µM*	3%	11%
Cc1nn(S(=O)(=O)c2ccc(F)cc2)c(C)c1S(=O)(=O)N1CCCCCC1	/	2%	4%	0%	-1%
COc1ccccc1C(=O)N[C@@H]1c2ccccc2C2(CCN(Cc3cccnc3)CC2)[C@H]1O	/	0%	/	/	/
Cc1ccc(C2CC(=O)Nc3cc4c(cc32)OCCO4)cc1 (configuration not stated)	?	1%	-2%	0%	-2%
OC(Cc1ccnc2ccccc12)C(Cl)(Cl)Cl (configuration not stated)	18µM*	4%	-15%	-1%	/
CCCN1C(=O)/C(=C/c2c(N3CCNC(=O)C3CC(=O)OCC)nc3c(C)cccn3c2=O)SC1=S (configuration not stated)	21µM*	0%	?	-1%	?
Cc1ccc(S(=O)(=O)Nc2cccc3ncccc23)s1	15µM*	2%	?	?	-2%
Nc1ccn(Cc2cccc(F)c2)n1	-16%	1%	0%	-1%	2%
Cc1nnc(SC(=O)N2c3ccccc3Sc3ccccc32)s1	13µM*	-1%[38.3 µM]	0%	?	0%
CCC1CCC2(C1)N=C(Nc1nc3ccccc3o1)NC1=C2C(=O)CCC1 (configuration not stated)	?	/	-6%	/	/

High-throughput results deposited in PubChem by National Center for Advancing Translational Sciences (NCATS).
